HT1080 IDH1KD tx: qHTS for induction of synthetic lethality in tumor cells producing 2HG: qHTS for the HT-1080-IDH1KD cell line; HT-1080 IDH1 knockdown viability, ATP luminescence, 48 h; Potency, µM (series often up to 46.1 µM), for the others: top-dose activity, negative = toxicity, usual class: cytotoxic; 360,000 tested, 2% active; AID 686971, 2013;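 also: potency is read from the fitted curve at half-maximal effect; 0% = DMSO wells and -100% = cell-free medium wells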
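Cytotoxicity counter-line: IDH1KD HT-1080, 48 h, CellTiter-Glo. Curves classed by r2, magnitude and activity.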
DT40 TDP1 no CPT: qHTS for Inhibitors of human tyrosyl-DNA phosphodiesterase 1 (TDP1): qHTS in cells in absence of CPT | DT40 Tdp1-/- hTDP1 cells, no CPT, ATP luminescence, 48 h | Potency, µM (doses to about 46.2 µM), inactives show at the highest dose activity change, negative = growth inhibition, usual class: inhibitors | 420,000 tested, 15% active; also: potency is read from the fitted curve at half-maximal effect; nearly all actives have a fitted effect of over 55% in size
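Growth kinetics read by CellTiter-Glo luminescence after ≥48 hr at 37 °C. Cells: DT40 Tdp1-/- stably carrying human TDP1, 400 per well, compound exposure in the absence of CPT (DMSO vehicle).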
IL1B secr inh: qHTS for Inhibitors of Inflammasome Signaling: IL-1-beta AlphaLISA Primary Screen. THP-1 LPS/ATP IL-1B secretion, AlphaLISA, 16 h; stronger effect = lower value. activity change, % at 57.5 µM. 360,000 tested, 4.7% active; in the data active = activity change below about -50%; inconclusive = mostly about -30% to -49%
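Secreted IL-1B measured by AlphaLISA bead assay after 16 h compound exposure of THP-1 cells; compounds (final up to 57.5 uM) added 1 h before LPS (250 ng/mL) and ATP (1.25 mM) stimulation; lower signal means less secretion.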
HT1080-NT tox: qHTS for induction of synthetic lethality in tumor cells producing 2HG: qHTS for the HT-1080-NT fibrosarcoma cell line | HT-1080-NT fibrosarcoma viability, CellTiter-Glo ATP luminescence, 48 h | Potency, µM (top dose mostly 46.1 µM), for the others: top-dose activity, negative = less viability, usual class: cytotoxic | 360,000 tested, 1.6% active;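 also: NT is the 2HG producing partner of a matched IDH1 knockdown line; potency is read from the fitted curve at half-maximal effect; 0% = DMSO-treated cells and -100% = media-only wells without cells; nearly all actives have a fitted effect of over 55% in size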
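Viability by CellTiter-Glo luminescence after 48 h compound exposure at 37C of HT-1080-NT cells (750/well, RPMI, 5% FBS). % activity scaled between DMSO wells and medium-only wells, then curve-fitted and categorized by curve class.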
TDP1 cell CPT: qHTS for Inhibitors of human tyrosyl-DNA phosphodiesterase 1 (TDP1): qHTS in cells in presence of CPT; Potency, µM (top dose mostly 46.2 µM), for the others: at the top dose activity change, negative = growth inhibition, actives largely listed as inhibitors; 420,000 tested, 12% active; AID 686979, 2013; chicken DT40 Tdp1-/-;hTDP1 cells + 20 nM CPT, ATP luminescence, 48 h; also: potency is read from the fitted curve at half-maximal effect; nearly all actives have a fitted effect of over 55% in size
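Chicken DT40 Tdp1-/- cells complemented with human TDP1, 400 cells/well, exposed to compounds plus 20 nM camptothecin for at least 48 h at 37 C; viability read as ATP content by CellTiter-Glo luminescence.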
The depositor's hits bear a star; ? = inconclusive; / = not tested or not shown. Sampled rows, rich in hits. Any-hit rate of the full collection: about 19%. Unless noted, calls follow the shape of the dose curve; as a rule, active = well fitted curve in the direction sought with a large enough effect; inconclusive = small, poorly fitted or top-dose-only effect, or another doubt; inactive = no such curve, though single readings can be large; an effect the other way counts as inactive or inconclusive. Unless noted, % is scaled to controls: 0 for no effect and ±100 for the full control effect.

SMILES	HT1080 IDH1KD tx	DT40 TDP1 no CPT	IL1B secr inh	HT1080-NT tox	TDP1 cell CPT
CCN1CCN(c2ccc(S(=O)(=O)N3CCOCC3)cc2NC(=O)c2cc(Cl)nc3ccccc23)CC1	5.8%	16.4µM*	-16.5	2.7%	?
CCCCNCCOCCOc1ccc(Cl)cc1Br	?	32.6µM*	?	?	20.6µM*
CC1CCN(c2ccc3c(c2)S(=O)(=O)c2cccc(C(=O)NC4CCCCC4)c2C3=O)CC1	-10.2%	16.4µM*	19.2	-41.0%	16.4µM*
NC(c1csc(Nc2cc(NCCCO)ncn2)n1)c1ccccc1Cl (stereo not given)	?	?	-55.9*	?	?
COc1ccc(CCNC(=O)c2n[nH]c(=O)c3ccccc23)cc1	?	?	12.2	-25.6%	-18.4%
CCN(CC)c1ccc2c(O)cc(=O)oc2c1	21.8%	0.8%	14.1	1.0%	4.5%
COCC(=O)N1CCc2cc(OC)c(OC)cc2C1COc1ccc2c(C)cc(=O)oc2c1 (stereo not given)	/	?	/	/	-27.1%
CC(=O)N1CC(=O)N=C1SCC(=O)Nc1nc(-c2ccccc2)c(-c2ccccc2)s1	?	13µM*	-76.7*	?	18.4µM*
CSc1ncc(C(=O)N2CCN(c3cc(Cl)ccc3C)CC2)c(C)n1	/	?	/	/	-26.7%
CN(C)S(=O)(=O)c1ccc(C(=O)Nc2ccc(F)cc2F)cc1	-1.4%	-16.7%	-18.1	-0.9%	12.0%
CC(C)OCCCNC(=O)c1ccc2c(=O)n(CCc3ccccc3)c(=O)[nH]c2c1	/	-18.4%	/	/	-1.8%
O=C(NC(=S)NNC(=O)c1ccccc1O)c1cccnc1	-21.0%	20.6µM*	0.0	-1.2%	?
CCCN1CCN(CC2=C(C(=O)OCC)C(c3cccc(OC)c3OC)NC(=O)N2)CC1 (stereo not given)	/	-25.5%	/	/	-3.3%
COc1ccc2ccccc2c1CNC(C)c1ccccc1 (stereo not given)	?	10.3µM*	-55.2*	-26.7%	7.31µM*
COc1ccc(CCNC(=O)c2cc3c(=O)n4ccccc4nc3n(CCCN3CCOCC3)c2=N)cc1OC	-7.2%	3.4%	-3.0	-2.1%	-19.9%
CC(=O)c1cccc(OCc2cc(C(=O)N3CC4C[C@@H]5CC3C[C@H](C4)C5)no2)c1	-7.4%	1.46µM*	18.2	-17.4%	2.59µM*
CCC(C)NC(=O)c1ccc2c(c1)N(Cc1ccccc1F)C(=O)c1ccccc1S2=O (stereo not given)	/	-8.7%	/	/	-19.5%
COc1ccc(S(=O)(=O)N(C)C[C@H]2Oc3c(NS(=O)(=O)c4cn(C)cn4)cccc3C(=O)N([C@H](C)CO)C[C@@H]2C)cc1	12.6%	3.0%	18.9	1.8%	19.6%
CCOc1ccccc1-c1noc(CCC(=O)NC2CCCCC2)n1	3.0%	-27.9%	6.0	0.0%	-1.5%
O=C(CCS(=O)(=O)Cc1ccc(Cl)cc1)NCCc1ccccc1	1.7%	1.4%	12.2	8.8%	-3.8%
CCOC(=O)N1CCC(=C2c3ccc(Cl)cc3CCc3cccnc32)CC1	?	13µM*	8.3	?	20.6µM*
COc1ccc(OC)c(-n2c(N)c(C(=O)NCC3CCCO3)c3nc4ccccc4nc32)c1 (stereo not given)	-6.6%	?	0.0	-2.1%	?
COc1ccc([C@H]2CC(=O)C=C(c3cccc(NC(C)=O)c3)C2)cc1	-5.6%	-15.3%	25.8	-0.5%	-21.0%
Cc1ccc(S(=O)(=O)N(CC(=O)Nc2c(C)cccc2C)c2cccc(Cl)c2)cc1	/	14.6µM*	/	/	?

Assay outcomes as filed in PubChem BioAssay.
